Compound activity (PubChem BioAssay)
Rows were chosen to be rich in hits. Some 11% of all compounds tested hit in one or more screens of this group.
RORgamma inh: inhibitors of mouse ROR gamma transcriptional activity | actives 5.4% (n = 310,000) | Potency, µM (top dose mostly 53.6 µM), most hits filed as inhibitors | Drosophila S2 Gal4-RORgamma UAS-luciferase reporter, 20 h | P51450 | AID 2551; note: nearly all actives have a fitted effect of over 60% in size
Target sequence (P51450 whole entry, looked up, the tested form may be a part): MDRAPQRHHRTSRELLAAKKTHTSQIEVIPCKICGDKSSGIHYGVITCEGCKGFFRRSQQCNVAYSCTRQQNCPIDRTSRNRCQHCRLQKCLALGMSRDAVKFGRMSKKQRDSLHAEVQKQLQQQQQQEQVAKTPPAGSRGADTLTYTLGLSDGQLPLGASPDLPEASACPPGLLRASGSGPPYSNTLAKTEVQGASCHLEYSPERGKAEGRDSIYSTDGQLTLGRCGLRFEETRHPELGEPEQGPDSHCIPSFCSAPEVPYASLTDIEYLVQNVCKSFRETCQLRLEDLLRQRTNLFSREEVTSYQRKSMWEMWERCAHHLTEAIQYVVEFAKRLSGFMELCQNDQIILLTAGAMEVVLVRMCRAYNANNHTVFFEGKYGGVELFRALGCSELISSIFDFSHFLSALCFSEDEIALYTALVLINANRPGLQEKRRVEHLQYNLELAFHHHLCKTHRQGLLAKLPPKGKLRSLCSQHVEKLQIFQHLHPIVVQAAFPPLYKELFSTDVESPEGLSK
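Compounds are pin-transferred onto Drosophila Schneider cells expressing a copper-inducible Gal4–ROR gamma transactivation domain fusion. After 1 hr, copper sulfate is added to 700 uM final; luciferase is read 20 hr later.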
IL-1B inflam inh: blocks inflammasome-driven IL-1 beta release | actives 4.7% (n = 360,000) | activity change, % at 57.5 µM | AID 743279 | THP-1 LPS/ATP IL-1B secretion, AlphaLISA, 16 h; hits give low values; in the data active = activity change below about -50%; inconclusive = mostly about -30% to -49%
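THP-1 cells pretreated 1 hr with compounds (up to 57.5 uM final), then stimulated with LPS (250 ng/mL final) plus ATP (1.25 mM final); secreted IL-1B measured by AlphaLISA after 16 hr, decreased signal indicating inhibition.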
VP16 counter: inhibits Gal4-VP16 luciferase reporter, ROR gamma counter-screen | actives 3.5% (n = 310,000) | AID 2546 | Drosophila S2 Gal4-VP16 UAS-luciferase, luminescence, 20 h | Potency, µM (series often up to 53.6 µM), usual class: inhibitors;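 note: Gal4-VP16 expression switched on by copper sulfate through the metallothionein promoter; nearly all actives have a fitted effect of over 50% in size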
MCF10A rereplic: induces DNA re-replication in MCF 10a normal breast cells. MCF 10A DNA re-replication, Hoechst nuclear intensity, 48 h. actives 2.9% (n = 350,000). Potency, µM (top dose mostly 46.1 µM), usual class: activators; note: nearly all actives have a fitted effect of over 50% in size
SW480 rerep: induces DNA re-replication in SW480 colon adenocarcinoma cells | SW480 DNA re-replication, Hoechst DNA content imaging, 48 h | Potency, µM (top dose mostly 46.1 µM), hits mostly activators | actives 1.8% (n = 340,000); note: nearly all actives have a fitted effect of over 55% in size
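Hoechst fluorescence of nuclei (405 nm excitation, 500-530 nm emission) measured by plate-scanning imager after 48 hr compound exposure at 37 C; re-replication scored as increased number of nuclei with elevated intensity.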
Hits are given with their value; [ ] = dose if it differs, or a comment. Unless noted, calls come from the whole dose curve; as a rule, active = well fitted curve in the direction sought with a large enough effect; inconclusive = small, poorly fitted or top-dose-only effect, or another doubt; inactive = no such curve, though single readings can be large; an effect the other way counts as inactive or inconclusive.

`COc1ccc(-c2oc3c(c2C(=O)OCCO)C(OCCCO)CCC3)cc1` (stereo unspecified) gave IL-1B inflam inh inactive.
`COC(=O)CN1C(c2cccc(Cl)c2)=Nc2ccc(Cl)cc2C1c1ccccc1` (stereo unspecified) gave RORgamma inh inactive, IL-1B inflam inh inactive, VP16 counter inactive and MCF10A rereplic inconclusive.
For O=CNc1ccc2c3c(cccc13)-c1ccccc1-2 the results were IL-1B inflam inh inactive, MCF10A rereplic inconclusive and SW480 rerep 2.3µM.
For Cc1ccc(S(=O)(=O)NC(=O)O[C@@H]2C(=O)c3cc(Br)ccc3O[C@H]2c2ccc3c(c2)OCO3)cc1 the results were RORgamma inh inactive and VP16 counter inactive.
Screening COc1cc(CNCc2ccccn2)ccc1OCc1ccc(Cl)cc1Cl returned RORgamma inh 11µM, IL-1B inflam inh -53, VP16 counter inactive, MCF10A rereplic inactive and SW480 rerep inconclusive.
Screening COc1ccc(CCNC(=O)COC(=O)CSc2ccc(C(N)=O)cc2[N+](=O)[O-])cc1OC returned IL-1B inflam inh inactive, MCF10A rereplic inactive and SW480 rerep inactive.
Screening O=C(CCC(=O)Nc1ccccc1Cl)NN=C1CCCC1 returned RORgamma inh inactive, IL-1B inflam inh inactive, VP16 counter inactive, MCF10A rereplic inactive and SW480 rerep inactive.
`O=C(Nc1ccc(O)c(-c2nc3ccccc3s2)c1)c1cccs1` gave RORgamma inh inactive, IL-1B inflam inh inactive, VP16 counter inactive, MCF10A rereplic inactive and SW480 rerep inactive.
For Cc1ccc(S(=O)(=O)c2ncccc2[N+](=O)[O-])cc1 the results were RORgamma inh 5.6µM, IL-1B inflam inh -102, VP16 counter 5.6µM, MCF10A rereplic 5.8µM and SW480 rerep 12µM.
O=c1oc(-c2ccccc2)c(-c2ccccc2)c2ccccc12 was read as IL-1B inflam inh inactive, MCF10A rereplic inconclusive and SW480 rerep inactive.
Screening COC(=O)c1ccc2c(=O)n(CCCCCC(=O)N3CCN(c4ccccc4)CC3)c(=O)[nH]c2c1 returned RORgamma inh inactive, IL-1B inflam inh inactive, VP16 counter inactive, MCF10A rereplic 15µM and SW480 rerep inactive.
COc1ccc(-c2ccc3c(c2)C2CC3CCN2C(=O)C(C)(C)C)cc1 (stereo unspecified) was read as IL-1B inflam inh inactive, MCF10A rereplic inactive and SW480 rerep inconclusive.
Cc1ccc(Cl)c(OCC(=O)Nc2ccccc2N2CCCCC2)c1 was read as IL-1B inflam inh inactive, MCF10A rereplic inconclusive and SW480 rerep 3.66µM.
COC(=O)CC[C@H](N)C(=O)O was read as RORgamma inh inactive, VP16 counter inactive, MCF10A rereplic inactive and SW480 rerep inactive.
For CCc1ccc2c(c1)NC(=O)C2(C)Cc1ccc(F)cc1 (stereo unspecified) the results were IL-1B inflam inh inactive.
`O=C(NCC1CCCO1)C(Cc1ccccc1)N1C(=O)C2C3C=CC(C4CC34)C2C1=O` (stereo unspecified) gave RORgamma inh inactive, IL-1B inflam inh inactive, VP16 counter inactive, MCF10A rereplic 15µM and SW480 rerep inconclusive.
For Oc1ccccc1/C=N/n1c(COc2ccccc2)n[nH]c1=S the results were RORgamma inh 11µM, IL-1B inflam inh inactive, VP16 counter inactive, MCF10A rereplic inactive and SW480 rerep inactive.
CCCCn1c(N)c(N(CC)C(=O)c2cccs2)c(=O)[nH]c1=O was read as IL-1B inflam inh inactive, MCF10A rereplic inactive and SW480 rerep inactive.
CCOC(=O)c1sc(NC(=O)c2ccc(S(=O)(=O)N3CCOCC3)cc2)nc1-c1ccccc1 was read as RORgamma inh inconclusive, IL-1B inflam inh inactive, VP16 counter inactive, MCF10A rereplic inactive and SW480 rerep 18.4µM.
`CS(=O)(=O)Nc1cccc(-c2cc(Nc3ccccc3)ncn2)c1` gave RORgamma inh inconclusive and VP16 counter inactive.
Screening N#Cc1c(-c2cccc(Br)c2)cc(-c2ccco2)[nH]c1=O returned RORgamma inh inconclusive, IL-1B inflam inh inactive, VP16 counter inactive, MCF10A rereplic 7.31µM and SW480 rerep inconclusive.
N#Cc1ccc(C#Cc2ccc3oc4ccccc4c(=O)c3c2)cc1 was read as IL-1B inflam inh inactive, MCF10A rereplic inactive and SW480 rerep inactive.
`O=C(O)CCCC(=O)Nc1ccc2c(c1)oc1ccccc12` gave RORgamma inh 11µM, IL-1B inflam inh inactive, VP16 counter inconclusive, MCF10A rereplic inactive and SW480 rerep inactive.
For Cc1cccc(NC(=S)Nc2ccccn2)c1C the results were RORgamma inh 1.12µM, IL-1B inflam inh inactive, VP16 counter 1.78µM, MCF10A rereplic inactive and SW480 rerep inactive.
Screening Cc1cc(S(=O)(=O)N2CCN=C2c2ccccc2)c(C)cc1Cl returned RORgamma inh 1.26µM, IL-1B inflam inh inactive, VP16 counter inactive, MCF10A rereplic inactive and SW480 rerep inactive.
Screening O=c1[nH]cnc2c1c(-c1ccccc1)cn2-c1ccccc1 returned RORgamma inh inactive, IL-1B inflam inh inactive, VP16 counter inactive, MCF10A rereplic inactive and SW480 rerep inactive.
For Cc1[nH]nc(-c2ccc(OCc3cnn(-c4ccccc4)c3)cc2O)c1Oc1ccc(F)cc1 the results were RORgamma inh 7.08µM, IL-1B inflam inh inactive, VP16 counter 10µM, MCF10A rereplic inconclusive and SW480 rerep inactive.
CCN(CC)S(=O)(=O)c1ccc(C(=O)/C=C/c2ccc(-c3ccc([N+](=O)[O-])cc3)o2)cc1 was read as RORgamma inh inactive, IL-1B inflam inh inactive, VP16 counter inactive, MCF10A rereplic inactive and SW480 rerep inactive.
`O=C(CS(=O)(=O)c1ccccc1)Nc1nnc(Cc2ccccc2)s1` gave RORgamma inh inconclusive, IL-1B inflam inh inactive, VP16 counter inactive, MCF10A rereplic inactive and SW480 rerep inactive.
Screening CC(=O)N(O)c1ccc(C=Cc2ccccc2)cc1 returned IL-1B inflam inh inactive.
O=C(Nc1ncnc2c1ncn2C1OC(COC(=O)c2ccccc2)C(F)C1O)c1ccccc1 (stereo unspecified) was read as RORgamma inh 10µM, IL-1B inflam inh inactive, VP16 counter 11.2µM, MCF10A rereplic inactive and SW480 rerep inactive.
Screening Cc1c(C(=O)Oc2cccc3cccnc23)oc2ccccc12 returned RORgamma inh 3.16µM, IL-1B inflam inh inconclusive, VP16 counter 6.31µM, MCF10A rereplic inconclusive and SW480 rerep inconclusive.
For COc1cc(/C=C/C(=O)Nc2cccc(S(=O)(=O)NC3=NCCCCC3)c2)ccc1OCC#N the results were IL-1B inflam inh -56, MCF10A rereplic inactive and SW480 rerep inactive.
CC(=O)c1ccc(OCC(O)Cn2nnc3ccccc32)cc1 (stereo unspecified) was read as RORgamma inh inactive[10 µM], IL-1B inflam inh inactive, VP16 counter inactive, MCF10A rereplic inactive and SW480 rerep inconclusive.
Screening Cc1ccc(-c2ccccc2NC(=O)C2C3C=CC(C3)C2C(=O)O)o1 (stereo unspecified) returned RORgamma inh 4.5µM, IL-1B inflam inh inactive, VP16 counter 4.5µM, MCF10A rereplic inactive and SW480 rerep inactive.
